{"source": "PubChem BioAssay (NCI)", "note": "Compounds without any hit were thinned out: in the full panel of roughly 83,000, 20% have a hit.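 Cells were grown in 96-well plates and exposed to the test compound at a single concentration for 48 hours; results are reported as percent growth, with values below 10 considered active.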 Values without a mark were called inactive. Active and inactive are the calls of the source.", "data": [{"tested_on": "NCI-H460 lung", "assay": "NCI-60 one-dose screen, 48 h (100 = growth as untreated, 0 = no growth, -100 = all killed)", "conditions": "10 µM unless noted", "values": [{"smiles": "Cc1ccc(NC(=O)c2ccc(CN3CCN(C)CC3)cc2)cc1Oc1ccc(-c2[nH]nc3ncnc(N)c23)cc1", "growth": "110%"}, {"smiles": "c1ccc(C(c2nc3ncncc3[nH]2)N2CSc3nc4ccccc4n3C2)cc1", "note": "(stereo not drawn)", "growth": "107%"}, {"smiles": "COc1ccc(Cn2cc3c(c2-c2cc(OC)c(OC)c(OC)c2)CCc2c(CN4CCCC4)noc2-3)cc1", "growth": "9.59% (active)"}, {"smiles": "CC1=CC(=O)C2=C(C)CC(OC(=O)CCc3ccccc3)[C@@H]3[C@H](OC(=O)[C@@H]3C)[C@@H]12", "note": "(stereo partly drawn)", "growth": "103%"}, {"smiles": "CCCCCc1ccc(S(=O)(=O)Nc2cccc(-c3csc(NC(=O)CN4CCN(CCO)CC4)n3)c2)cc1", "growth": "44.4%"}, {"smiles": "O=C(Nc1ccc(F)c(F)c1)c1cc(-c2ccc(F)cc2F)ccc1O", "growth": "2.98% (active)"}, {"smiles": "COc1c(N2CC3CCCNC3C2)c(F)cc2c(=O)c(C(=O)N/N=C/c3ccc(N(C)C)cc3)cn(C3CC3)c12", "note": "(stereo not drawn)", "growth": "78.3%"}, {"smiles": "CC(=O)C1=C(C)NC(NN)=NC1c1cccc(Cl)c1", "note": "(stereo not drawn)", "growth": "112%"}, {"smiles": "C=CCn1c(SCC(=O)Nc2ccc(C(=O)/C=C/c3ccc(Br)cc3)cc2)nnc1-c1c[nH]c2ccccc12", "growth": "95.4%"}, {"smiles": "COc1cc(Cn2cc3c(c2)-c2onc(CN4CCCC4)c2CC3)cc(OC)c1OC", "growth": "109%"}, {"smiles": "O=C1Nc2ccccc2/C1=C/c1ccc(CO)n1-c1ccc(Cl)cc1", "growth": "35.6%"}, {"smiles": "O=C(CSc1nc2ccccc2c(=O)n1-c1ccc(Cl)cc1)N/N=C/c1ccc(N2CCCCC2)cc1", "growth": "9.74% (active)"}, {"smiles": "Cc1ccc(-n2c(/C=C3\\C(=O)Nc4ccccc43)ccc2CO)cc1", "growth": "80.3%"}, {"smiles": "NC(=O)c1c(NC(=O)c2ccc(F)cc2F)sc2c1CCC(=O)C2", "growth": "109%"}, {"smiles": "CCC(CC)N1C(=O)/C(=c2\\sc3n(c2=O)NC2C(N=3)N(CC)C(=O)N2CC)c2ccccc21", "note": "(stereo not drawn)", "growth": "27.5%"}, {"smiles": "Clc1cccc(/C=N/Nc2nc(N/N=C/c3cccc(Cl)c3Cl)nc(N3CCCCC3)n2)c1Cl", "growth": "33.8%"}, {"smiles": "CCn1c2ccccc2c2cc(-n3nncc3-c3ccccc3)ccc21", "growth": "0.528% (active)"}, {"smiles": "Cc1c(Cl)cccc1S(=O)(=O)Nc1ccc2c(c1)C(=O)N(C1CCC(=O)NC1=O)C2=O", "note": "(stereo not drawn)", "growth": "111%"}, {"smiles": "COc1ccc(NC(=O)CSc2nnc(-c3ccc4nc(-c5ccccc5)[nH]c4c3)o2)cc1", "growth": "99.8%"}, {"smiles": "CCOP(=O)(OCC)OC[C@]12CCC(C)(C)C=C1[C@H]1CC[C@@H]3[C@@]4(C)CC[C@H](OP(=O)(OCC)OCC)C(C)(C)[C@@H]4CC[C@@]3(C)[C@]1(C)CC2", "growth": "-62.2% (active)"}, {"smiles": "CCOC(=O)C(=O)CC(=O)N1C(=S)NC(=O)C1CC(C)C", "note": "(stereo not drawn)", "growth": "110%"}, {"smiles": "COc1cc(Cn2cc3c(c2)-c2onc(CN4CCOCC4)c2CC3)cc(OC)c1OC", "growth": "111%"}, {"smiles": "CC/C(=C/c1cc(OC)ccc1O)c1ccc2cc(OC)ccc2[o+]1", "growth": "33.6%"}, {"smiles": "O=C(O)c1ccc(-n2cc(CNc3cc(F)c(F)c(F)c3)c(-c3cccc(F)c3)n2)cc1", "growth": "98.8%"}, {"smiles": "C=CCn1c(SCC(=O)Nc2ccc(C(=O)/C=C/c3cccc([N+](=O)[O-])c3)cc2)nnc1-c1c[nH]c2ccccc12", "growth": "102%"}]}, {"tested_on": "HOP-92 NSCLC", "assay": "NCI-60 one-dose screen, 48 h (100 = growth as untreated, 0 = no growth, -100 = all killed)", "conditions": "10 µM", "values": [{"smiles": "CCCCCc1ccc(S(=O)(=O)Nc2cc(-c3csc(NC(=O)CN4CCN(CCO)CC4)n3)ccc2OC)cc1", "growth": "46.8%"}, {"smiles": "N/C(=N\\C(N)=N\\c1nc2ccccc2s1)c1ccc(C(F)(F)F)cc1", "growth": "82.1%"}, {"smiles": "CCn1c(SCC(=O)Nc2cccc(C(=O)/C=C/c3ccc(Br)cc3)c2)nc2ccccc2c1=O", "growth": "76.9%"}, {"smiles": "O=S(=O)(NCCCNc1nccc(-c2[nH]c(-c3ccccc3)nc2-c2ccc(Cl)c(O)c2)n1)c1ccc(Br)cc1", "growth": "46%"}, {"smiles": "CS(=O)(=O)Nc1cc(-c2ccc3ncc(C#N)c(N[C@H](CO)c4ccccc4)c3c2)cnc1Cl", "growth": "-2.14% (active)"}, {"smiles": "Cn1ccnc1C(=O)/C=C/c1ccc(CNC(=O)c2ccc(Cl)cc2)cc1", "growth": "10.3%"}, {"smiles": "O=C(Cn1cc(-c2ccccc2)nn1)Nc1nc(-c2ccc(Cl)cc2)cs1", "growth": "130%"}, {"smiles": "Nc1cc(F)ccc1NC(=O)c1ccc(NC(=O)C/C=C/c2cccnc2)cc1", "growth": "25.2%"}, {"smiles": "CCOC(=O)C1=NNC(c2ccc(Cl)cc2)C1C(=O)N1C(=S)NC(=O)C1CC(C)C", "note": "(stereo not drawn)", "growth": "90.2%"}, {"smiles": "COc1ccc(S(=O)(=O)NCCCNc2nccc(-c3[nH]c(-c4ccccc4)nc3-c3ccc(Cl)c(O)c3)n2)cc1", "growth": "114%"}, {"smiles": "N=c1c2cc(-c3ccccc3)oc2ncn1/N=C/c1ccc(Br)cc1", "growth": "105%"}, {"smiles": "CS(=O)(=O)Nc1cc(-c2ccc3ncc(C#N)c(Nc4cccc(Cl)c4F)c3c2)cnc1Cl", "growth": "-25% (active)"}, {"smiles": "C=CCn1c(SCC(=O)Nc2ccc(C(=O)/C=C/c3ccc(Cl)cc3)cc2)nnc1-c1c[nH]c2ccccc12", "growth": "79.9%"}, {"smiles": "Cc1ccc(NC(=O)c2ccc(CN3CCN(C)CC3)cc2)cc1Oc1ccc(-c2[nH]nc3ncnc(N)c23)cc1", "growth": "98.3%"}, {"smiles": "c1ccc(C(c2nc3ncncc3[nH]2)N2CSc3nc4ccccc4n3C2)cc1", "note": "(stereo not drawn)", "growth": "91.5%"}, {"smiles": "COc1ccc(Cn2cc3c(c2-c2cc(OC)c(OC)c(OC)c2)CCc2c(CN4CCCC4)noc2-3)cc1", "growth": "75.5%"}, {"smiles": "CC1=CC(=O)C2=C(C)CC(OC(=O)CCc3ccccc3)[C@@H]3[C@H](OC(=O)[C@@H]3C)[C@@H]12", "note": "(stereo partly drawn)", "growth": "92.6%"}, {"smiles": "CCCCCc1ccc(S(=O)(=O)Nc2cccc(-c3csc(NC(=O)CN4CCN(CCO)CC4)n3)c2)cc1", "growth": "59.5%"}, {"smiles": "O=C(Nc1ccc(F)c(F)c1)c1cc(-c2ccc(F)cc2F)ccc1O", "growth": "-19% (active)"}, {"smiles": "COc1c(N2CC3CCCNC3C2)c(F)cc2c(=O)c(C(=O)N/N=C/c3ccc(N(C)C)cc3)cn(C3CC3)c12", "note": "(stereo not drawn)", "growth": "69.5%"}, {"smiles": "CC(=O)C1=C(C)NC(NN)=NC1c1cccc(Cl)c1", "note": "(stereo not drawn)", "growth": "99.9%"}, {"smiles": "C=CCn1c(SCC(=O)Nc2ccc(C(=O)/C=C/c3ccc(Br)cc3)cc2)nnc1-c1c[nH]c2ccccc12", "growth": "86.4%"}, {"smiles": "COc1cc(Cn2cc3c(c2)-c2onc(CN4CCCC4)c2CC3)cc(OC)c1OC", "growth": "92.3%"}, {"smiles": "O=C1Nc2ccccc2/C1=C/c1ccc(CO)n1-c1ccc(Cl)cc1", "growth": "75.4%"}, {"smiles": "O=C(CSc1nc2ccccc2c(=O)n1-c1ccc(Cl)cc1)N/N=C/c1ccc(N2CCCCC2)cc1", "growth": "62.3%"}, {"smiles": "Cc1ccc(-n2c(/C=C3\\C(=O)Nc4ccccc43)ccc2CO)cc1", "growth": "84.5%"}, {"smiles": "NC(=O)c1c(NC(=O)c2ccc(F)cc2F)sc2c1CCC(=O)C2", "growth": "66.1%"}, {"smiles": "CCC(CC)N1C(=O)/C(=c2\\sc3n(c2=O)NC2C(N=3)N(CC)C(=O)N2CC)c2ccccc21", "note": "(stereo not drawn)", "growth": "120%"}, {"smiles": "Clc1cccc(/C=N/Nc2nc(N/N=C/c3cccc(Cl)c3Cl)nc(N3CCCCC3)n2)c1Cl", "growth": "86.2%"}, {"smiles": "CCn1c2ccccc2c2cc(-n3nncc3-c3ccccc3)ccc21", "growth": "57.8%"}, {"smiles": "Cc1c(Cl)cccc1S(=O)(=O)Nc1ccc2c(c1)C(=O)N(C1CCC(=O)NC1=O)C2=O", "note": "(stereo not drawn)", "growth": "49%"}, {"smiles": "COc1ccc(NC(=O)CSc2nnc(-c3ccc4nc(-c5ccccc5)[nH]c4c3)o2)cc1", "growth": "99.4%"}, {"smiles": "CCOP(=O)(OCC)OC[C@]12CCC(C)(C)C=C1[C@H]1CC[C@@H]3[C@@]4(C)CC[C@H](OP(=O)(OCC)OCC)C(C)(C)[C@@H]4CC[C@@]3(C)[C@]1(C)CC2", "growth": "-65.2% (active)"}, {"smiles": "CCOC(=O)C(=O)CC(=O)N1C(=S)NC(=O)C1CC(C)C", "note": "(stereo not drawn)", "growth": "99.6%"}, {"smiles": "COc1cc(Cn2cc3c(c2)-c2onc(CN4CCOCC4)c2CC3)cc(OC)c1OC", "growth": "89.7%"}, {"smiles": "CC/C(=C/c1cc(OC)ccc1O)c1ccc2cc(OC)ccc2[o+]1", "growth": "71%"}, {"smiles": "O=C(O)c1ccc(-n2cc(CNc3cc(F)c(F)c(F)c3)c(-c3cccc(F)c3)n2)cc1", "growth": "104%"}, {"smiles": "C=CCn1c(SCC(=O)Nc2ccc(C(=O)/C=C/c3cccc([N+](=O)[O-])c3)cc2)nnc1-c1c[nH]c2ccccc12", "growth": "101%"}]}]}
